Pf Dd2 growth – Plasmodium falciparum Dd2 growth inhibition. P. falciparum Dd2 growth, SYBR Green, 72 h. Potency, µM (series often up to 28.9 µM), without a hit: at the top dose activity, negative = inhibition, usual class: inhibitors. hit rate 4.3% among 120,000; active means well fitted inhibition curve with a large enough effect;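 further: plate controls were DMSO vehicle for no effect and reference drug for full effect; nearly all actives have a fitted effect of over 65% in size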
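Infected erythrocytes (Dd2, 0.3% parasitemia, 2.5% hematocrit final) are added to compound in RPMI-1640/Albumax II medium, grown 72 h at 37C in low oxygen, then lysed with saponin/Triton-X containing SYBR Green and read by fluorescence.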
* hit, by the source's call; i = inactive; [ ] = another dose, or the depositor's remark. The full list was thinned out, with hits kept by preference. Potency means the concentration at half of the fitted maximal effect.

SMILES | Pf Dd2 growth
Cn1cc(C(=O)N2CCN(c3ccccc3)CC2)c(=O)c2cc(S(=O)(=O)N3CCCC3)ccc21 | 1.6µM*
O=C(NCCCN1CCCc2ccccc21)C1Cn2cccc2C(=O)N1Cc1cccnc1 (stereo not drawn) | 8.9µM*
COc1ccc(CCNC(=O)c2ccc3c(c2)N(Cc2ccccc2)C(=O)c2ccccc2S3=O)cc1OC (stereo not drawn) | i
Fc1cccc(-c2cnc(Nc3cncnc3)c3c2CCO3)c1 | -27%[44.1 µM]
O=C(N[C@@H]1CN(C2CCSCC2)C[C@H]1CO)c1cccnc1 | 42%
CN(Cc1ccccc1OC(F)(F)F)Cc1cccn1C | -10%[44.1 µM]
O=C(CN1CCSc2ccccc21)N1CCN(c2cccc(Cl)c2)CC1 | 33%
CN(Cc1ccccc1)C(=O)C[C@@H]1CCNC[C@@H]1Cc1cc(-c2ccccc2)on1 | 5µM*
COCCNC(=O)c1cc2c(Cl)nc3ccc(C)cc3c2s1 | -10%
CCC1c2nccn2CCCN1C(=O)Cn1c(=O)oc2ccccc21 (stereo not drawn) | 13µM*
Cc1ccc(-c2cccc(CN3CC4CCC(C3)N4c3ccc(C(F)(F)F)cc3)c2)c(C)c1 | 185%
CCc1ccccc1N1C(=O)N(CC(=O)c2ccc(OC)cc2)c2ccccc2S1(=O)=O | -29%
COc1ccc(-c2nc3scc(CCNS(=O)(=O)c4ccc(Oc5ccccc5)cc4)n3n2)cc1 | -16%
CCn1cnnc1CC1CCNC1 (stereo not drawn) | 14%
COCCN1C(=O)[C@@H]2C[C@@H](CN2C(C)C)Oc2ccccc21 | -34%[44.1 µM]
O=C1Nc2ccccc2CN(Cc2ccncc2)C12CCNCC2 | 1%
O=C([C@@H]1C[C@H](F)CN1C(=O)Cc1ccccc1F)N1CCCCC1 | -11%
COc1ccc(C(=O)N2CCCC3(C2)C(=NC2CCCCC2)NC(=O)N3c2cccc(OC)c2)cc1 (stereo not drawn) | 8%
CCc1nc2c(c(-c3ccc(O)cc3)n1)CCN(Cc1ccc(OC)cc1)CC2 | 2µM*
COc1ccccc1CC(=O)N1CCC[C@H]1c1nc(-c2ccccc2Cl)no1 | i
O=C(CN1C(=O)NC(c2ccc(Cl)cc2)C2=C1COC2=O)Nc1ccc(C(F)(F)F)cc1 (stereo not drawn) | -8%
CC(=O)Nc1ccc(S(=O)(=O)N2CC[C@H](c3nc4ccccc4o3)C2)cc1 | i
O=C(c1ccc(C(F)(F)F)cc1)N1CCC2(CC1)COc1ccccc1CN2 | -11%
COc1ccccc1NC(=O)c1cc2ccc3cccnc3c2[nH]1 | i
O=C(O)c1cccc(-c2cncc(C(=O)O)c2)c1 | i
SMILES | Pf Dd2 growth
CCC(Cn1cnc(-c2ccccc2)c1-c1ccc(C#N)cc1)N1CCN(C)CC1 (stereo not drawn) | 8.9µM*
COc1cc(NC(=O)C2CCN(c3cnc4ccccc4n3)CC2)cc(OC)c1OC | -19%
CCCCCS(=O)(=O)c1oc(-c2cccs2)nc1S(=O)(=O)c1ccc(C)cc1 | 7%
CCOC(=O)c1cc(-c2ccc(C)cc2)n(CC(=O)Nc2cc(C)ccc2C)c1C | 3%
COc1ccc2c(c1)C(C[C@H]1CN(C(=O)C3CC3)CC[C@H]1CC(=O)O)=NCC2 | 14%[44.1 µM]
Cc1ccc(C2=CC(c3ccc(Cl)cc3)n3nc(-c4ccc(C)cc4)nc3N2)cc1 (stereo not drawn) | 1.3µM*
O=C1COc2cc(C(=O)NC3CC(c4nnc(CO)n4C4CC4)C3)ccc2N1 (stereo not drawn) | 6.3µM*
CCc1ccc(NC(=O)Cn2nc3n(c2=O)CCCCC3)cc1 | 13%
COc1cccc(N2C(=O)NC(=NC3CCCC3)C23CCCN(C(=O)c2ccccc2)C3)c1 (stereo not drawn) | 8%
O=C(NCc1nnc2c(-c3nc(C4CC4)no3)cccn12)c1cccc(F)c1 | i
COc1ccc(CCNc2nc(SCc3ccccc3Cl)nc3ccccc23)cc1OC | 3.5µM*
COc1ccc(C(=O)N2CCCC(O)(CN3CCCC3)C2)c(OC)c1 (stereo not drawn) | -8%
COc1ccc(CNc2nc3ccccc3c3nc(-c4ccccc4)nn23)cc1 | i
CNC(=O)Nc1ccc(C2(C(=O)Nc3ccc4c(c3)CCC4)CCC2)cc1 | 0%
CCN(CC)CCNC(=O)Nc1ccc2c(c1)N(Cc1ccccc1)C(=O)c1ccccc1S2 | 4µM*
O=c1[nH]c(C2CCCN(Cc3ccc(Cl)cc3)C2)nc2ccc(F)cc12 (stereo not drawn) | 8.9µM*
Cc1ccc(-n2ncc3c2CC(C)(C)CC3NS(=O)(=O)c2cn(C)cn2)cc1 (stereo not drawn) | i
CN1CCCN(C[C@@H]2CN(Cc3cccc(CCN)c3)C[C@@H]2CO)CC1 | 11%
Cn1c(=O)c(C(=O)NC2CCOC3(CCOCC3)C2)nc2ccccc21 (stereo not drawn) | -4%
CS(=O)(=O)N1CCCC(C(=O)NCCN2CCOCC2)CCNC(=O)CC1 (stereo not drawn) | 40%
CN(Cc1ccccc1)C(=O)CCNc1c(-c2cccc(F)c2)nc2cnccn12 | -8%
Cc1nn(-c2ccccn2)c(C)c1[C@@H]1C=C[C@@H](NC(=O)CCCC(=O)O)C1 | 22%[44.1 µM]
COc1ccc(C(=O)N2CCCC(c3nc(-c4cccnc4)no3)CCNC(=O)CC2)c(OC)n1 (stereo not drawn) | i
COc1ccc(NC(=O)[C@@H]2C[C@H](c3ccc(F)cc3)N([S+](=O)([O-])C3CC3)C2)cc1OC | i
CNc1nc2c(c(C(=O)N3CCCC3)n1)CN(C(=O)Cn1nccc1C)CC2 | -6%
SMILES | Pf Dd2 growth
COC1C(=O)N(c2cccc(F)c2)C12CCN(C(=O)c1cnc(C)cn1)CC2 (stereo not drawn) | -8%
CCOC(=O)c1cnc2cc(Cl)c(OC)cc2c1Nc1ccc(Br)cc1C | 8%
COCC1(CNC(=O)c2cccc(OC)c2)C[C@@H](O)[C@@H](O)C1 (stereo partly drawn) | -5%[44.1 µM]
Cc1cc(C)n2nc(-c3ccc(Cl)cc3)nc2n1 | i
COc1ccc(-c2nc(C3CC3)nc3c2CN(S(=O)(=O)c2cccc(OC)c2)CC3)cc1 | -28%
Cn1cc(S(=O)(=O)c2cccc(Cl)c2)c(=O)c2cc(F)c(N3CCCCC3)cc21 | 5%
CCOc1cc(-c2noc(-c3nnn4c3COC(c3ccc(C)cc3C)C4)n2)ccc1OC (stereo not drawn) | i
COC(=O)c1ccc(Cl)cc1NC(=O)N1CCC(CN2CCCC2)CC1 | -1%
OCC1(CN2CCCC2)CCN(Cc2cnn(-c3ccccc3)c2)CC1 | i
O=S(=O)(c1ccc(-c2ccno2)s1)N1CCC2(CCNCC2)C1 | -21%
N#Cc1ccc(C(=O)N2CC(C(=O)NCCc3ccncc3)C3(CCOCC3)C2)cc1 (stereo not drawn) | 22%
O=C(Nc1ccc(F)c(Cl)c1)C1CCN(C(=O)c2ccc(F)cc2)CC1 | 9%
COc1ccc(-c2[nH]c3ccccc3c2SCCNC(=O)c2ccc(S(=O)(=O)N(C)C)cc2)cc1 | 7.9µM*
CCOc1ccc(-c2cc3c(=O)n(CCNC(=O)c4ccc[nH]4)ccn3n2)cc1 | -14%
CC(C)N1C[C@@H]2C[C@H]1C(=O)N(CC1CC1)c1ccccc1O2 | 11µM*
COCCN(C)C[C@H]1C[C@H](CO)CN(C(=O)c2c(C)cccc2OC)C1 | 10%
CCCn1c(C)cnc1CC1CCN(C(=O)NC)C1 (stereo not drawn) | 6%
